Results on 11 compounds are retold here after PubChem BioAssay.

Calls of active or inactive are those of the source.

The test system of assay [1] is Plasmodium falciparum Sir2 (PF13_0152, Sir2A). Nature of the assay: pfSir2 binders on small-molecule microarrays, primary screen, biochemical, small-molecule microarray, 635 nm fluorescence (AID 1098).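 Also: score merges spot fluorescence intensity with its signal-to-noise ratio.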 The note with it: small-molecule microarray binding, fluorescence 635 nm; higher = more signal.
Assay [2] in a line: small-molecule microarray binders of probe aDKK1, primary screen, biochemical, biotinylated probe, 635/667 nm fluorescence (AID 1099).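 Also: score merges 667nm spot fluorescence with signal to noise across triplicate slides; reference of the scale not given here.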 The note with it: higher = more signal.
Assay [3] is described as follows: small-molecule microarray binders of probe aCHRDL2, primary screen, biochemical, biotinylated probe, 635/667 nm fluorescence (AID 1100). Conditions: higher = more signal.
Assay [4] is described as follows: splicing luciferase reporter signal modulators, primary screen, spliceosome inhibition project, cell-based, HEK293, splice +/- reporter (AID 1101).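 Also: HEK293 cells carrying a splicing-competent luciferase reporter gene; test concentration not given here.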 Conditions: luminescence, 24 h, higher = more signal, called active from +8 up or from −8 down.
Assay [5] has as its target Fibroblast growth factor 10 (Homo sapiens) (UniProt O15520). Nature of the assay: FGF10 binders on small-molecule microarrays, primary screen, biochemical, small-molecule microarray, 635 nm fluorescence (AID 1102). The note with it: FGF10 binding, fluorescence 635 nm, higher = more signal.
The test system of assay [6] is glycogen synthase kinase-3 (GSK3A per assay name; protocol says GSK3B). The assay is described as follows: GSK3 binders on small-molecule microarrays, primary screen, biochemical, small-molecule microarray, 635 nm fluorescence, GSK3A (AID 1103). Also: the record names both GSK3A and GSK3B. Conditions: small-molecule microarray binding, fluorescence 635 nm; higher = more signal.
Assay [7] concerns the target Epidermal growth factor receptor (Homo sapiens) (UniProt P00533). The assay is described as follows: EGFR binders on small-molecule microarrays, primary screen, biochemical, small-molecule microarray, 635 nm fluorescence (AID 1104).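 Also: score merges 667 nm emission intensity with spot signal to noise over triplicate slides.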 Conditions: EGFR binding, higher = more signal.
Assay [8] concerns the target Follistatin-related protein 3 (Homo sapiens) (UniProt O95633). Nature of the assay: FSTL3 binders on small-molecule microarrays, primary screen, biochemical, small-molecule microarray, 635 nm fluorescence (AID 1105).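 Also: score merges emission near 667 nm and signal to noise per printed spot across three slides.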 Conditions: FSTL3 binding, higher = more signal.
Assay [9] concerns the target Dickkopf-related protein 1 (Homo sapiens) (UniProt O94907). The assay is described as follows: DKK1 binders on small-molecule microarrays, primary screen, biochemical, small-molecule microarray, 635 nm fluorescence scan (AID 1106).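 Also: score merges emission near 667 nm with signal to noise over three replicate slides.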 Conditions: DKK1 binding, higher = more signal.
The test system of assay [10] is Inhibin beta A chain (activin A). Nature of the assay: INHBA (activin A) binders on microarrays, primary screen, biochemical, small-molecule microarray, 635 nm fluorescence scan (AID 1107).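 Also: mouse activin A protein probed at 4.33 µg/mL on printed slides; score merges bound-protein fluorescence near 667 nm with spot signal-to-noise.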 Conditions: small-molecule microarray binding, higher = more signal.

Sequence of Fibroblast growth factor 10 (Homo sapiens) (O15520 whole entry, looked up): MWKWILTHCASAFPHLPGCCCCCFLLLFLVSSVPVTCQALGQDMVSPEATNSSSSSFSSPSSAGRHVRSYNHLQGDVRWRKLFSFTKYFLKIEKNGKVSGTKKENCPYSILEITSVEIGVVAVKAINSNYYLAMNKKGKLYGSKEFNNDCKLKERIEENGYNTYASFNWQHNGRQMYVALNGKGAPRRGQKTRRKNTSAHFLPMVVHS
Sequence of Dickkopf-related protein 1 (Homo sapiens) (O94907 whole entry, looked up): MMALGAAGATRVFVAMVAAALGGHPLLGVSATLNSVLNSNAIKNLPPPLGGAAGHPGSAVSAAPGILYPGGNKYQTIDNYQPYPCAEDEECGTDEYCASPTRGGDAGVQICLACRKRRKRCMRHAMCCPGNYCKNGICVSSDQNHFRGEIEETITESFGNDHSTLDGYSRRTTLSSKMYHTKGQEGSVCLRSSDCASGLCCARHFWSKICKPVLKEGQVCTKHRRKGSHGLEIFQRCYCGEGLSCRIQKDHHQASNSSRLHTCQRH
Sequence of Epidermal growth factor receptor (Homo sapiens) (P00533 whole entry, looked up): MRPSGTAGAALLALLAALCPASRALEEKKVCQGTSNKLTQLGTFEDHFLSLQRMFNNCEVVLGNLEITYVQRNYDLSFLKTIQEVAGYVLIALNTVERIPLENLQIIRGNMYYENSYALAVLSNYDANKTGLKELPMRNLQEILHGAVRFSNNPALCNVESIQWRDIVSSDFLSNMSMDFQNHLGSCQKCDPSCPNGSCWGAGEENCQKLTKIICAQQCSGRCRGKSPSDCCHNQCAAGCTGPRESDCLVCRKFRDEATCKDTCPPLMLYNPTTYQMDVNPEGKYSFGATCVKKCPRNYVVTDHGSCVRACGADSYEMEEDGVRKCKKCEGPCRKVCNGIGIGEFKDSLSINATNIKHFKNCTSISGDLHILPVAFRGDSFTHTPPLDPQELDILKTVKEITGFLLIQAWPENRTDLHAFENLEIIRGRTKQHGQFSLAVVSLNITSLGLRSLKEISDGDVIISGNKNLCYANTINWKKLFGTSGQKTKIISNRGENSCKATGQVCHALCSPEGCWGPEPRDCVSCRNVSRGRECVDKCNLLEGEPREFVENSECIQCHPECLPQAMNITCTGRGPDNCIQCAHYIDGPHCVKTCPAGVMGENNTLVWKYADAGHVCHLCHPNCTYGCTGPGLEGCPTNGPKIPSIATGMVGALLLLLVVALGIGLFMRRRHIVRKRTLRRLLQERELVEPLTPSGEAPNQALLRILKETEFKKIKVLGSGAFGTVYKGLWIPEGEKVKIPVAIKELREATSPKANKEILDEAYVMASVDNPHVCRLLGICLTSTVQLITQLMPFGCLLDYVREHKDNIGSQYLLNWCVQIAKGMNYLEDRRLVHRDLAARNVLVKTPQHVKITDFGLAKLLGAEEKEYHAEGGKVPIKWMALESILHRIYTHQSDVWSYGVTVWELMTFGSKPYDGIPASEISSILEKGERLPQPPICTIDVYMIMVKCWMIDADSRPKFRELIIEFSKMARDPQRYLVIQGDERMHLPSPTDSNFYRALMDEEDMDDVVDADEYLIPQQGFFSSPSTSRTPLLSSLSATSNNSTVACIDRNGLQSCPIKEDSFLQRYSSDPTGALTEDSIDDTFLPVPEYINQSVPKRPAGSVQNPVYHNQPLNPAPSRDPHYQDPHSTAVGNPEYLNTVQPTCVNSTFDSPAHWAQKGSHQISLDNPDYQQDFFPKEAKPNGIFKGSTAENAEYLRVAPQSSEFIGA
Sequence of Follistatin-related protein 3 (Homo sapiens) (O95633 whole entry, looked up): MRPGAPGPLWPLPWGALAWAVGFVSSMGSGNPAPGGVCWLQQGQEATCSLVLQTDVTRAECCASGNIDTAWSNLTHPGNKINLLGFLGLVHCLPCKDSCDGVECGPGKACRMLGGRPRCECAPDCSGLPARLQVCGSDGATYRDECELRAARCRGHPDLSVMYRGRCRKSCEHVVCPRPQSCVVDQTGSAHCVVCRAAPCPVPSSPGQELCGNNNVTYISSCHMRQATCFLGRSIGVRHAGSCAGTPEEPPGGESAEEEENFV

Turning to `CCCCN1CC=CC23O[C@@H]4/C=C\CCC(C)OC(=O)C4[C@H]2C(=O)N(CCCO)[C@@H]3C1=O` (stereo not given in full), the composite z-score in assay [1] was 1.16; in assay [2] it was -0.235; in [3] it was 0.662; in assay [5], -1.13; in assay [6], -0.496; in assay [7], -0.983. In addition, the figures for the composite z-score in assay [8], in assay [9] and in assay [10] were -1.04, -1.37 and -0.372, respectively. Besides, the z-score in assay [4] is 0.239 (inactive).
`CCC1=C2CN(Cc3ccccc3)[C@@H](C(=O)Cc3ccccc3)C2C=CCC1` (stereo not given in full): the composite z-score was 1.46 in [1]; -0.0616 in assay [2]; -0.141 in assay [3]; 0.57 in assay [5]; -0.439 in [6]; -0.42 in assay [7]. For the same compound, the composite z-score in assay [8] worked out at 0.532; in assay [9] it was 0.118; in assay [10] it was 0.749. Also, in assay [4], the z-score was -1.04 (inactive).
Consider `COc1cc(NN2C(C(O)c3ccc(N(C)C)cc3)C=CC3C(=O)N(c4ccccc4)C(=O)C32)cc(OC)c1OC` (stereo not given), for which the composite z-score in assay [1] is 0.101; in [2] it was 1.16; in assay [3] it was 1.13; in [5] it was 0.513; in [6], 0.765; in [7], -0.038. In addition, the composite z-score in assay [8] is 0.455; in assay [9], -0.335; in [10], 1.67. Besides, the z-score in assay [4] is -0.859 (inactive).
In the case of `C[N+](C)(C)CCCCCCNC(=O)[C@@H]1C[C@@H]2C(=O)N3CCC[C@H]3C(=O)N2[C@@H]1c1ccc(O)cc1`, the composite z-score in assay [1] was 1.1; in assay [2], -0.0891; in assay [3] it was 0.614; in assay [5], 1.37; in [6], 1.2; in assay [7], 1.23. For the same compound, the figures for the composite z-score in assay [8], in [9] and in assay [10] were 1.46, 1.25 and 0.578, respectively. Also, the z-score in [4] was -0.546 (inactive).
With `[N-]=[N+]=Nc1ccccc1C[C@]1(C(=O)NCC(O)CO)COC(c2ccc(OCCCO)cc2)=N1` (stereo not given in full), the composite z-score was 0.989 in [1]; 0.72 in assay [2]; 1.18 in [3]; -0.582 in [5]; -0.269 in assay [6]; -0.603 in assay [7]. In addition, the composite z-score in assay [8] is -1.14; in assay [9], -0.975; in [10], 1.16. For the same compound, the z-score in assay [4] was 0.173 (inactive).
On to `C#Cc1cc2ccccc2oc1=O`, for which the composite z-score in assay [1] was 0.253; in assay [2], -0.265; in [3], 0.256; in assay [5], -0.347; in [6] it was -0.748; in assay [7], -2.35. The figures for the composite z-score in [8], in [9] and in assay [10] were -2.4, -1.87 and -1.73, respectively. In addition, the z-score in [4] was 3.33 (inactive).
In the case of `C=CC[C@@]1(C(=O)NCCCOC)N=C(c2ccc(OCCCO)cc2)O[C@@H]1c1ccccc1`, the composite z-score in assay [1] is 1.7; in assay [2], 2.31; in [3] it was 1.36; in assay [5], 0.311; in assay [6] it was 0.326; in [7], -0.848. The composite z-score in assay [8] is -0.439; in [9] it was -0.666; in [10] it was 0.923. Besides, the z-score in assay [4] is -1.39 (inactive).
In the case of `CN(C)C(=O)[C@]1(CCC(=O)OC(C)(C)C)N=C(c2ccc(OCCCO)cc2)O[C@@H]1c1ccccc1CN=[N+]=[N-]`, the composite z-score is 1.45 in assay [1]; -0.594 in [2]; 1.08 in [3]; 0.518 in [5]; 0.7 in assay [6]; 0.195 in [7]. Besides, the composite z-score in assay [8] was 0.47; in assay [9] it was -0.396; in assay [10] it was 0.418. For the same compound, in assay [4], the z-score was -0.561 (inactive).
With `CCOC(=O)C1=C[C@@H](c2ccccc2)N(S(=O)(=O)c2ccc(C)cc2)[C@H]1c1ccc(OC)cc1`, the composite z-score was 0.979 in [1]; 1.16 in [2]; 1.05 in assay [3]; 0.957 in assay [5]; 0.938 in assay [6]; 0.561 in assay [7]. For the same compound, the composite z-score in [8] came to 0.652; in assay [9], 0.0786; in assay [10] it was 1.25. In addition, in assay [4], the z-score is -0.71 (inactive).
As for `CO[C@H]1O[C@H](CO)[C@@H](OC(=O)Nc2ccc3c(c2)OCO3)[C@H](OC(=O)Nc2ccc3c(c2)OCO3)[C@@H]1OC(=O)Nc1ccc2c(c1)OCO2`, the composite z-score in assay [1] was 1.33; in [2], 0.203; in assay [3] it was 0.195; in assay [5], 1.39; in assay [6], 1.23; in assay [7] it was 0.273. The composite z-score in [8] was 1.41; in assay [9], 0.378; in [10] it was 0.762. In addition, in assay [4], the z-score is -0.714 (inactive).
As for `C=C(/C(=C/C[C@H](OC(C)=O)c1ccc(CO)o1)c1cnc2ccccc2c1)C(C)C`, the composite z-score in [1] was 1.1; in [2], -0.151; in assay [3], -0.483; in [5], 1.44; in assay [6], 1.21; in assay [7], 0.845. For the same compound, the composite z-score in assay [8] came to 1.58; in assay [9] it was 0.643; in assay [10] it was 1.52. Moreover, the z-score in [4] is 0.652 (inactive).
